# From publication PMC7862700, “An all-to-all approach to the identification of sequence-specific readers for epigenetic DNA modifications on cytosine”
# Legend:
# Experiment in all cases: DAPPL (digital affinity profiling via proximity ligation, sequencing); 10 mM Tris-HCl pH 7.5, 50 mM NaCl, 1 mM DTT, 4% glycerol, room temperature, 30 min; GST-TFs on glutathione beads, 16-mer random dsDNA library, 0.1% formaldehyde crosslink after washing; high values mean tight binding
# Conditions in all cases: protein: recombinant; tags: N-terminal GST; dsDNA, one strand shown
# [1] = target: T1, GABPA (Homo sapiens, UniProt Q06546 1-454)
# T1 sequence: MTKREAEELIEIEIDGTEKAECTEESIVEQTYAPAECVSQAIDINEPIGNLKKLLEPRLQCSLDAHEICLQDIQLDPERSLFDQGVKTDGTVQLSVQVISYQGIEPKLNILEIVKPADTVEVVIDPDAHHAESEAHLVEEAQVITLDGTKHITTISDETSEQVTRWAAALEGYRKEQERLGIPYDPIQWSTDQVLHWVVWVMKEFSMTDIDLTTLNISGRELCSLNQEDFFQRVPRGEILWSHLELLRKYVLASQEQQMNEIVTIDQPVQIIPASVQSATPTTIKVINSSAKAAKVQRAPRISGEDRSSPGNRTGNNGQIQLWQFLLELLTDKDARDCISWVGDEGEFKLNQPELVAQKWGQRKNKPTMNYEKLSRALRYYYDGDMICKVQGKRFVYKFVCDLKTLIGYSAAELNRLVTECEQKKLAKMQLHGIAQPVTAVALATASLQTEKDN
# Procedure, shortened: (§1)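 A tag-only sample was pooled with DNA-barcoded human transcription factors that had been expressed in yeast as GST fusions and captured on glutathione beads. The pools were incubated for 30 min at room temperature with 200 nmole of a random double-stranded 16-mer DNA library in Tris/NaCl/DTT/glycerol buffer, then washed, crosslinked with 0.1% formaldehyde, proximity-ligated (BsaI/T4 ligase, 1 h, 37 °C), PCR-amplified and sequenced on an Illumina NextSeq500. Binding signal is each hexamer's read frequency for a factor divided by its frequency for the tag-only sample.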
# [2] = target: ELF1 (Homo sapiens, UniProt P32519 1-619)
# Procedure, shortened: as §1
# [3] = target: T2, EHF (Homo sapiens, UniProt Q9NZC4 1-300)
# T2 sequence: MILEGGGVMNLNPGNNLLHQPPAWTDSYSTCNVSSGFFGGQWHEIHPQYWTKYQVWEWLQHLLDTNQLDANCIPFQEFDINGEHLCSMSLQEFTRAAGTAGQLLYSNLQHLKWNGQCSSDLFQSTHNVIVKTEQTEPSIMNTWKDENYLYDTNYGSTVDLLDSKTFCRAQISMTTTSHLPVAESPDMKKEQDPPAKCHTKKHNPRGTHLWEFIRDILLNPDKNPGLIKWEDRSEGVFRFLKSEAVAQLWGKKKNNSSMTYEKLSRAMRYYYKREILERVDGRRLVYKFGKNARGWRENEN
# Procedure, shortened: as §1
# [4] = target: ETV5 (Homo sapiens, UniProt P41161 1-510)
# Procedure, shortened: as §1
# [5] = target: ELF4 (Homo sapiens, UniProt Q99607 1-663)
# Procedure, shortened: as §1
# [6] = target: T3, ELK4 (Homo sapiens, UniProt P28324-2 1-405)
# T3 sequence: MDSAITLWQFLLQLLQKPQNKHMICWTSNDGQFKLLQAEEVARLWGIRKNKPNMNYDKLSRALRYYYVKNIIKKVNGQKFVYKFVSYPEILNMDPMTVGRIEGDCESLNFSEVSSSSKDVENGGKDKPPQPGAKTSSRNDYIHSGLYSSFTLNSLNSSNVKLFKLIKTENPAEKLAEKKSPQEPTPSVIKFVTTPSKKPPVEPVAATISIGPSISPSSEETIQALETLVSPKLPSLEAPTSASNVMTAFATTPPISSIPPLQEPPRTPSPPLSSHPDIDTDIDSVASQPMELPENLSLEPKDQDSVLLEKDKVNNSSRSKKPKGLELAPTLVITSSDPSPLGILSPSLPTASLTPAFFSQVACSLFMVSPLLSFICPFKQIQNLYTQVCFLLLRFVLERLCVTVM
# Procedure, shortened: as §1
# [7] = target: T4, ETV2 (Homo sapiens, UniProt O00321 1-342)
# T4 sequence: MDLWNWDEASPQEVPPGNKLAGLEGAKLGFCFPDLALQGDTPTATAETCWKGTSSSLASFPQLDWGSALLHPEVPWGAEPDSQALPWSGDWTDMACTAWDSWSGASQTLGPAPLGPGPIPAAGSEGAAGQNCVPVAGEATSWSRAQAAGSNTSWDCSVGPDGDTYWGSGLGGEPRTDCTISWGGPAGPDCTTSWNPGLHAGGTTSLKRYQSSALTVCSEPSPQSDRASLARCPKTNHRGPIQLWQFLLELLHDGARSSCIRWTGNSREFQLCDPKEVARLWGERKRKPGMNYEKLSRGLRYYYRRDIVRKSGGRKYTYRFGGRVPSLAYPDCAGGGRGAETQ
# Procedure, shortened: as §1
# [8] = target: T5, ELF3 (Homo sapiens, UniProt P78545 1-371)
# T5 sequence: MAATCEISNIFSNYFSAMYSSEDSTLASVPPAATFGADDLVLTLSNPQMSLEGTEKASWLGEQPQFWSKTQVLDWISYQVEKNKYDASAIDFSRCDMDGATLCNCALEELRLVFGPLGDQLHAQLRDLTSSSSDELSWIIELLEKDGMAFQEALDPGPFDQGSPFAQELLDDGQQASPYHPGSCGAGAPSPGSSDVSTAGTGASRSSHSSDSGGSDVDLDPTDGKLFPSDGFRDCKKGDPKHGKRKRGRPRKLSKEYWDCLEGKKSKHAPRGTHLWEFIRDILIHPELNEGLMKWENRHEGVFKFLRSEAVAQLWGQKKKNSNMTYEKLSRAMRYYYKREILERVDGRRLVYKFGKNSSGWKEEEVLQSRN
# Procedure, shortened: as §1
# [9] = target: T6, ETV3L (Homo sapiens, UniProt Q6ZN32 1-361)
# T6 sequence: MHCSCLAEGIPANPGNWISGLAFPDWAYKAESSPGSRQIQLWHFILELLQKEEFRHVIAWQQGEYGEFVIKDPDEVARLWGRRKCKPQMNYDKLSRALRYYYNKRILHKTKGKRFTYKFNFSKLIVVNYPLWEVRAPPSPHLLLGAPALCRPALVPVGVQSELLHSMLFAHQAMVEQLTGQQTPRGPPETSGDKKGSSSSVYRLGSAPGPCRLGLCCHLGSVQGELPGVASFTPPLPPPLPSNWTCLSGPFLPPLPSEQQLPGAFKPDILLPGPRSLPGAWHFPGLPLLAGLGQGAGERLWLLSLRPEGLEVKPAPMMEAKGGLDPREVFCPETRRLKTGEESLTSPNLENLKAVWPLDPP
# Procedure, shortened: as §1
# [10] = target: T7, ETS2 (Homo sapiens, UniProt P15036 1-469)
# T7 sequence: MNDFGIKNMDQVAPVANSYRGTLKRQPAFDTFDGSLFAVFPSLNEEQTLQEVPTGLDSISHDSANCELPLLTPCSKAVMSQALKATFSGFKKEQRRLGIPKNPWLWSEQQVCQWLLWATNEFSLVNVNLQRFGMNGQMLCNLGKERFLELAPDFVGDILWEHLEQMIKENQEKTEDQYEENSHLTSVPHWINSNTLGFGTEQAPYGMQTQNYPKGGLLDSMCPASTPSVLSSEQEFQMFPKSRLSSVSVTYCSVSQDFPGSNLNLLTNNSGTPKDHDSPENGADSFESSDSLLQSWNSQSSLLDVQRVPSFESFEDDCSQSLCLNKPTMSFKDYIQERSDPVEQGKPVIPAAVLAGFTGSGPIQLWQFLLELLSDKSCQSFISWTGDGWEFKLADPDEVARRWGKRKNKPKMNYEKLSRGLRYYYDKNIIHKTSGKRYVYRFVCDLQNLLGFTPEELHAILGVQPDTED
# Procedure, shortened: as §1
# [11] = target: T8, ETV7 (Homo sapiens, UniProt Q9Y603 1-341)
# T8 sequence: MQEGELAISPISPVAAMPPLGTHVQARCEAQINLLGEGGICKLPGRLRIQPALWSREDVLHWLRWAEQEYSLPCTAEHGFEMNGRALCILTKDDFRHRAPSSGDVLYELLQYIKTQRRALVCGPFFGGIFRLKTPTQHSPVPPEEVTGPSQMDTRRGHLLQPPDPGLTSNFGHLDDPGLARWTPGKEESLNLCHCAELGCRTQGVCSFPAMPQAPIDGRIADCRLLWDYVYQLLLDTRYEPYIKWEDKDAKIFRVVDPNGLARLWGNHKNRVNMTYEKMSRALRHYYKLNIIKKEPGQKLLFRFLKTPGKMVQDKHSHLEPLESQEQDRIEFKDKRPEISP
# Procedure, shortened: as §1
# [12] = target: T9, ETV3 (Homo sapiens, UniProt P41162-2 1-143)
# T9 sequence: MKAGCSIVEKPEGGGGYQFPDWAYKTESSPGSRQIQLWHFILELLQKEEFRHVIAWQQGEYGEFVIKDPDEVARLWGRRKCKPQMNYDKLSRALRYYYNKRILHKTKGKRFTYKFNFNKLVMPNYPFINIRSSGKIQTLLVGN
# Procedure, shortened: as §1
# Chain of ELF4 (Q99607 whole entry): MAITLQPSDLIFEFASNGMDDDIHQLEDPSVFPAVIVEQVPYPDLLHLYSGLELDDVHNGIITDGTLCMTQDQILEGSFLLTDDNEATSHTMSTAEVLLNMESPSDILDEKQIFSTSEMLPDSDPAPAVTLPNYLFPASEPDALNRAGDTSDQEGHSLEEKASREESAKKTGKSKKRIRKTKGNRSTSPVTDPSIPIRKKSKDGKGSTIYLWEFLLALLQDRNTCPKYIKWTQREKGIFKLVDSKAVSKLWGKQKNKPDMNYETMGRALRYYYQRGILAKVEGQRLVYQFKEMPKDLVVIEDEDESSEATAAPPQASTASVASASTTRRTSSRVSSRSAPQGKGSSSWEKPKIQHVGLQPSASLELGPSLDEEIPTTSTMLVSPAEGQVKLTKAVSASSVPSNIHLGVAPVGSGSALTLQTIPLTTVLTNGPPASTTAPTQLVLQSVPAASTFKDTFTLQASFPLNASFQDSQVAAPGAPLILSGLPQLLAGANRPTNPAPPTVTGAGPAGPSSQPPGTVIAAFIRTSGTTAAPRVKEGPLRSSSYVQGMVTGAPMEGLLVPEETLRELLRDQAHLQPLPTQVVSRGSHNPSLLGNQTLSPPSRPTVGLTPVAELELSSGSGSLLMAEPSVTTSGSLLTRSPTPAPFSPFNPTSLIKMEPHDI
# Chain of ETV5 (P41161 whole entry): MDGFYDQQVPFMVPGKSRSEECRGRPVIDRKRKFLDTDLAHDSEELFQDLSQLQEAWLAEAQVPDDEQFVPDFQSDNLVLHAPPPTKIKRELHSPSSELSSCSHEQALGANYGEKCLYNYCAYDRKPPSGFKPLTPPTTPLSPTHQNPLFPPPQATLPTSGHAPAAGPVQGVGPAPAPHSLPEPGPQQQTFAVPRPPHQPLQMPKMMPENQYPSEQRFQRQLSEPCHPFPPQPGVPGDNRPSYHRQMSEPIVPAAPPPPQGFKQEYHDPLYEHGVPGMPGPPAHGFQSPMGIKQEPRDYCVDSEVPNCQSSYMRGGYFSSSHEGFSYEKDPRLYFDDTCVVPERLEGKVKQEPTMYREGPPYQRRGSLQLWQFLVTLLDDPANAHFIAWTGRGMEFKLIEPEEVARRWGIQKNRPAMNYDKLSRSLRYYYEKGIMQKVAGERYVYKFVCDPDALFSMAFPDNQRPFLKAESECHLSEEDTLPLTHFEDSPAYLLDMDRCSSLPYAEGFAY
# Chain of ELF1 (P32519 whole entry): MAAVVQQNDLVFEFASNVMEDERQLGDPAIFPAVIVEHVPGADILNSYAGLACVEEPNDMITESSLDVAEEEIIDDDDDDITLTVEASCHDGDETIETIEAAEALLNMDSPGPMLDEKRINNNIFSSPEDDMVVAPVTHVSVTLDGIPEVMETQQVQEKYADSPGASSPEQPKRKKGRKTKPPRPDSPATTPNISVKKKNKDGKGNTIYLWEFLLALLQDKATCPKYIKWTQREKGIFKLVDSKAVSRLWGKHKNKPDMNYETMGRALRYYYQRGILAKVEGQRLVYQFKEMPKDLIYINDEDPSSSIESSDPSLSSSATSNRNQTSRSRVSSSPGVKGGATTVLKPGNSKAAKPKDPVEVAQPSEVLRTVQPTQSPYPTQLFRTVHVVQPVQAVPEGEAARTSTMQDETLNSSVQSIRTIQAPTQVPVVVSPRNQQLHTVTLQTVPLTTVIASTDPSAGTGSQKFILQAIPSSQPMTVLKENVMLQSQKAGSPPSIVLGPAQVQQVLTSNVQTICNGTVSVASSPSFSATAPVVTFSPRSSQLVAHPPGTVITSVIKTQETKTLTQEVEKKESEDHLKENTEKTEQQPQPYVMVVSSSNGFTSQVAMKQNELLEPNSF
sequence,measurement,setting,value
CCAAGC,binding signal,[1],"1.06 fold enrichment (6-mer frequency, TF over GST control)"
same,binding signal,[2],"1.04 fold enrichment (6-mer frequency, TF over GST control)"
same,binding signal,[3],"1.02 fold enrichment (6-mer frequency, TF over GST control)"
same,binding signal,[4],"1.09 fold enrichment (6-mer frequency, TF over GST control)"
same,binding signal,[5],"1.07 fold enrichment (6-mer frequency, TF over GST control)"
same,binding signal,[6],"1.03 fold enrichment (6-mer frequency, TF over GST control)"
same,binding signal,[7],"1.02 fold enrichment (6-mer frequency, TF over GST control)"
same,binding signal,[8],"1.2 fold enrichment (6-mer frequency, TF over GST control)"
same,binding signal,[9],"1.01 fold enrichment (6-mer frequency, TF over GST control)"
same,binding signal,[10],"1.03 fold enrichment (6-mer frequency, TF over GST control)"
same,binding signal,[11],"1.06 fold enrichment (6-mer frequency, TF over GST control)"
same,binding signal,[12],"1.03 fold enrichment (6-mer frequency, TF over GST control)"
